# Bioassay records deposited in PubChem by National Center for Advancing Translational Sciences (NCATS).
# LDHA inh: inhibitors of human lactate dehydrogenase A. purified LDHA, NADH/diaphorase-resazurin fluorescence; active compounds read low. activity change, % (values are at about 110 or 230 µM). hit rate 0.15% among 480,000. AID 1347041; in the data active means activity change below about -30%; inconclusive means mostly about -25% to -30%
#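 Resorufin fluorescence (ex540/em590), read at 0 and 20 min after diaphorase/resazurin addition, reports the NADH left after a 5 min room-temperature reaction of 2 nM human LDH5 with 0.06 mM NADH and 0.2 mM pyruvate.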
# Nrf2 inh: blocks Nrf2 signaling. A549 ARE-Fluc reporter, luciferase luminescence, 18-24 h. Potency, µM (doses to about 46 µM), actives largely listed as inhibitors. hit rate 2.1% among 360,000; further: nearly all actives have a fitted effect of over 60% in size
#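 Two sequential reads on A549 ARE_Fluc cells exposed to compound for 18-24 h: a CellTiter-Fluor fluorescence read for viability, then a luciferase luminescence read for Nrf2/ARE activity.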
# 12-LOX inh: blocks human arachidonate 12S-lipoxygenase | P18054 | purified 12hLO, xylenol orange hydroperoxide absorbance | Potency, µM (doses to about 108 µM), actives largely listed as inhibitors | hit rate 1.1% among 580,000 | AID 1671190
#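 Hydroperoxide product was detected by ferrous iron/xylenol orange as the 573 to 405 nm absorbance ratio. Arachidonic acid at 40 uM (final) was turned over for 30 min at room temperature by 150 nM human 12hLO, pH 7.0 Hepes buffer, after 15 min compound preincubation.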
# IDH1 R132H inh: human IDH1 R132H inhibition. O75874. Potency, µM (highest dose often 76.6 µM), usual class: inhibitors. IDH1-R132H enzyme, NADPH consumption, diaphorase/resazurin fluorescence. hit rate 0.093% among 390,000; further: nearly all actives have a fitted effect of over 65% in size
# Target sequence (O75874 whole entry R132H, stated change not applied): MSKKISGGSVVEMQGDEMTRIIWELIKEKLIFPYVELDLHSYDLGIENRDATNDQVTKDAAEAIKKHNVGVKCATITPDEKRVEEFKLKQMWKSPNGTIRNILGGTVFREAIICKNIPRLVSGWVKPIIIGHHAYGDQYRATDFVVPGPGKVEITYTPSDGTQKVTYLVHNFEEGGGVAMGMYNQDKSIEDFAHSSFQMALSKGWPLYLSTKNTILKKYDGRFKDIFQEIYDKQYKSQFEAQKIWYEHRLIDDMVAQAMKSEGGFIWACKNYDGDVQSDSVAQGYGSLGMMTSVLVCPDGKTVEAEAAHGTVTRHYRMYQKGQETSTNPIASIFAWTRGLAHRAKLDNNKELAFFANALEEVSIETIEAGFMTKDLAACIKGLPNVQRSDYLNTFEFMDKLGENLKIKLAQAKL
#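 IDH1-R132H (0.5 ug/mL) preincubated 30 min with compound, then NADPH (0.016 mM) and alpha-KG (2 mM) added; 80 min at RT, pH 7.5. Remaining NADPH coupled via diaphorase/resazurin to fluorescence (540/590 nm); concentration-response curves normalized to no-enzyme control.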
# A549 tox: counter-screen for Nrf2 inhibitors: cytotoxicity in A549 cells. A549 ARE-Fluc cells, CellTiter-Fluor viability, 18-24 h. Potency, µM (titrated, usually from 46 µM), hits mostly inhibitors. hit rate 0.16% among 390,000. AID 504648
#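 Cytotoxicity counterscreen: CellTiter-Fluor fluorescence was measured in A549 ARE_Fluc cells after 18-24 h of compound exposure in a concentration series. The subsequent BugLite luminescent read reports ARE-luciferase activity.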
# Nrf2 activator: activates Nrf2 signaling. AREc32 ARE-luciferase reporter (MCF7-derived line), luminescence, 24 h. Potency, µM (highest dose often 46.1 µM), actives largely listed as activators. hit rate 0.31% among 410,000. AID 624171; further: nearly all actives have a fitted effect of over 65% in size
#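 Steps: seed AREc32_Fluc cells (1000/well, 5% FBS OPTI-MEM); incubate overnight at 37 deg C; add 23 nL compound; incubate 24 hr; add Steady-Glo; hold 30 min RT; read luminescence.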
# Hits are given with their value; n = inactive; u = inconclusive; x = not tested or not shown; [ ] = another dose, or the depositor's remark. The list is not random: actives were taken first. Their share in the collection is about 2.7%. Unless noted, the call rests on the fitted dose curve; in most records, active means well fitted curve in the direction sought with a large enough effect; inconclusive means small, poorly fitted or top-dose-only effect, or another doubt; inactive means no such curve, though single readings can be large; an effect the other way counts as inactive or inconclusive.
SMILES,LDHA inh,Nrf2 inh,12-LOX inh,IDH1 R132H inh,A549 tox,Nrf2 activator
COc1ccc(-c2cnc(CCC(=O)N3CCS(=O)CC3)o2)cc1,n,x,n,x,x,x
CC(C)c1ccc(NC(=O)CSc2nc3ccccc3nc2N2CCCC2)cc1,n,n,6.31µM,n,n,n
CC1(C)CC(=O)c2cc(C#N)c(SCC(N)=O)nc2C1,n,x,n,x,x,x
O=C(O)CN1C(=O)/C(=C/c2ccc(-c3cccc(Cl)c3)o2)SC1=S,-63,n,x,x,n,x
COc1ccc(Cc2nc3ccccc3n2Cc2ccccc2F)cc1,n,18.4µM,n,n,n,n
Cc1cc(C)cc(N(C)C(=O)C2CCN(c3nc4ccccc4o3)CC2)c1,n,x,u,x,x,x
COCCN1C(=O)C(=O)/C(=C(/O)c2ccc(OCc3ccccc3)cc2C)C1c1cccnc1 (stereo not drawn),n,x,u,x,x,x
O=C1c2cccc3cc([N+](=O)[O-])cc(c23)C(=O)N1/N=C/c1ccc(O)cc1O,n,u,n,n,23µM,n
CN(C)C(=S)NC(=S)Nc1ccc2ccccc2c1,n,u,35µM,n,n,n
Cn1c(COc2ccc(C(C)(C)C)cc2)n[nH]c1=S,n,x,35µM,x,x,x
Cc1ccc2nc(N(CCCN(C)C)C(=O)c3ccc(S(=O)(=O)N4CCc5ccccc5C4)cc3)sc2c1,n,21µM,n,n,u,n
CN(Cc1c(O)ccc2c1oc(=O)c1ccccc12)C1CCCCC1,n,n,0.89µM,n,n,n
CC[N+](CC)(CC#Cc1ccccc1)CC#Cc1ccccc1,n,15µM,n,n,n,n
COc1cccc(-c2cc(C(=O)Nc3c(C)nn(Cc4ccccc4Cl)c3C)no2)c1,n,6.5µM,n,n,n,n
CCN(CC)CC(C)(C)C(=O)/C=C/c1ccc(/C=C/C(=O)C(C)(C)CN(CC)CC)cc1,n,21µM,n,n,16µM,n
CCC(=O)N1CCN(c2ccc(NC(=S)NC(=O)c3ccc(OC)c([N+](=O)[O-])c3)cc2)CC1,n,n,n,n,n,n
Cc1ccc(C)n1C1C(=O)N(Cc2ccc(C(F)(F)F)cc2)c2ccc(Cl)cc21 (stereo not drawn),x,x,10µM,x,x,x
O=S(=O)(Nc1cc(Br)cc2cccnc12)c1ccccc1,n,u,x,x,u,x
COc1ccc(NC(=O)c2sc3ncnc(N4CCN(c5ccccn5)CC4)c3c2C)cc1Cl,n,15µM,n,n,u,n
COc1ccc(C2Nc3ccccc3C(=O)N2Cc2ccc(C(C)(C)C)cc2)cc1COc1ccc(NC(C)=O)cc1 (stereo not drawn),n,18µM,x,x,n,x
COc1ccc(-n2c(=S)[nH]c3[nH]ncc3c2=O)cc1,n,n,n,n,n,n
Cc1cc(C)cc(NC(=O)c2ccc(CSc3nnc(C)s3)cc2)c1,n,n,n,n,n,n
Cc1cccc(C(=O)NC(=S)Nc2ccccc2C(F)(F)F)c1,n,n,16µM,n,n,n[9.22 µM]
c1ccc(-c2nc(NC3CCCC3)c3ccccc3n2)cc1,n,23µM,n,n,u,n
CCOC(=O)NC1(NCC(C)C)Oc2ccccc2O1,n,u,u,n,n,u
SMILES,LDHA inh,Nrf2 inh,12-LOX inh,IDH1 R132H inh,A549 tox,Nrf2 activator
N#Cc1nc(-c2ccc(S(=O)(=O)N3CCCC3)cc2)oc1N1CCN(c2cccc(Cl)c2)CC1,n,x,n,x,x,x
c1cncc(CNCCCN2CCCCC2)c1,n,x,u,x,x,x
C/C(=N\NC(=O)C(c1ccccc1)c1ccccc1)c1ccc(O)cc1,n,u,n,n,n,n
Cc1ccc(-c2cc(C(=O)N3CCCCCC3)c3ccccc3n2)s1,n,x,u,x,x,x
Cc1ccc(C)c(Nc2nc3c(S(=O)(=O)c4ccc(C(C)C)cc4)nnn3c3ccsc23)c1,n,16µM,n,u,u,n
CCOC(=O)c1c(C)oc2ccc(N(C(=O)c3ccncc3)S(=O)(=O)c3ccc(F)cc3)cc12,n,u,n,n,n,n
COc1ccc(CCNc2nc(-c3ccncc3)cs2)cc1OC,n,n,n,n,n,n
O=C(N/N=C/c1ccc(Cl)cc1)c1cccs1,u,x,n,x,x,x
Cn1c(NC(=O)/C=C/c2ccccc2)cc(=O)n(C)c1=O,n,u,n,n,n,7.1µM
O=C(Nc1ncccc1O)c1ccc(S(=O)(=O)Nc2ccccc2)cc1,n,n,n,n,n,11.2µM
CC1CCN(C(=O)CSc2nnc3c(n2)[nH]c2ccccc23)CC1,n,8.2µM,n,n,n,n
COC(=O)C1=C(C)N(Cc2ccccc2)C(=S)N[C@H]1c1ccccc1,n,n,u,n,n,n
COc1ccc(F)cc1CO/N=C/c1cc(Cl)c(OC)c(OC)c1,n,x,n,x,x,x
CC(C)Cc1nc(N2CCN(C(=O)c3ccccc3)CC2)c(C#N)c2c1CCC2,n,23µM,n,n,x,n
C=CCn1c(N)c(C(=O)NCCC2=CCCCC2)sc1=S,n,n,18µM,n,n,n
O=C(NC(=S)NCCC1=CCCCC1)c1ccccc1Br,n,u,15.8µM,n,n,n
CC1CCC2(CC1)NC(=O)N(CC(=O)Nc1cccc(S(=O)(=O)N3CCCC3)c1)C2=O (stereo not drawn),n,5.2µM,n,n,n,n
CC(C)(C)c1ccc(C2C(C(=O)c3cccs3)=C(O)C(=O)N2c2nncs2)cc1 (stereo not drawn),n,x,u,x,x,x
C=CCn1c(C(=O)NCCCOC)cc2cc(S(=O)(=O)N(C)C)ccc21,n,x,n,x,x,x
C=CCOc1ccc(/C(O)=C2\C(=O)C(=O)N(CCOC)C2c2cccnc2)cc1 (stereo not drawn),n,u,40µM,n,n,n
O=C(CSCC(=O)Nc1nc(-c2ccc3c(c2)OCO3)cs1)Nc1nccs1,n,21µM,n,n,n,n
CCOc1ccc(C(C)NC(=S)NC2CCCCC2)cc1OCC (stereo not drawn),n,u,u,n,n,n
CC(=O)c1cn(CC(=O)NCc2ccccc2)c2ccccc12,n,x,n,x,x,x
CCOC(=O)c1csc(NC(=O)c2ccc(OCC)cc2)n1,n,21µM,n,n,n,n
c1ccc(CCNc2nc(-c3ccccn3)nc3ccccc23)cc1,n,10µM,n,n,u,n
SMILES,LDHA inh,Nrf2 inh,12-LOX inh,IDH1 R132H inh,A549 tox,Nrf2 activator
CCC(=O)N1N=C(c2ccco2)CC1c1ccc2nccnc2c1 (stereo not drawn),n,x,n,x,x,x
O=c1oc2ccc(Cl)cc2cc1-c1cn2ccccc2n1,n,x,u,x,x,x
CCCCCn1c(N2CCC(Cc3ccccc3)CC2)nc2c1c(=O)[nH]c(=O)n2C,n,23µM,x,n,u,n
O=C(c1ccc(Cl)c(S(=O)(=O)N2CCOCC2)c1)N1CCN(c2ccccc2)CC1,n,n,n,n,n,n
Cc1noc2c(NCC3CCOCC3)cc(-c3ccc(F)cc3)nc12,x,x,56µM,x,x,x
Cn1nnnc1Sc1ncnc2scc(-c3cccc([N+](=O)[O-])c3)c12,n,n,x,x,n,x
O=C(CN1CCC(c2nc3ccccc3s2)CC1)NCc1ccccc1Cl,n,x,u,x,x,x
CC(=O)c1cccc(NC(=S)NC(=O)c2cccc(Cl)c2)c1,n,n,n,n,n,n
CCc1ccc(NC(=O)Cc2nc(-c3[nH]c(C)c(C(C)=O)c3C)cs2)cc1,n,x,u,x,x,x
COc1ccc(C2=C(O)C(=O)N(Cc3ccc(C)cc3)C2c2ccc(F)cc2)cc1 (stereo not drawn),n,x,17.8µM,x,x,x
